PubChem BioAssay (NCI)
About 83,000 compounds went through this panel and 20% of them were active in at least one assay; those are over-represented in the sample as a whole.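 96-well plates, one dose, 48 hours. Percent growth reported; active if below 10.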 Values without a mark were called inactive. Activity calls are given as the source filed them.

Test system: NCI-H460 lung
Test: NCI-60 one-dose screen, 48 h (100 = growth as untreated, 0 = no growth, -100 = all killed)
Conditions: 10 µM unless noted

Which growth does the source give for `COc1ccc(/C=C(\C#N)n2nnc3cc(Cl)ccc32)cc1` here?
The growth was 1.99% (active).

With `COc1ccc(C(=O)/C=C/c2c(C(F)(F)F)nc3ccccn23)cc1OC` as the molecule, how does the growth read?
The growth was -33.6% (active).

For `CCN(C)S(=O)(=O)Nc1cccc(Nc2ncnc3cc(NC(=O)CCl)ccc23)c1Cl`, which growth is on record?
Its growth is -22.5% (active).

`Cc1c2cnccc2c(C)c2c1c1cc(C#N)ccc1n2C` was tested. Which growth did it give?
Its growth is -19.7% (active).

For `CN(C)CC(C)(C)C(=O)/C=C/c1ccccc1`, which growth is on record?
Its growth is -27% [25 µM] (active).

With `O=CN1N=C(c2cccc(Nc3ccnc4cc(Cl)ccc34)c2)CC1c1ccccc1` (stereo unspecified) as the molecule, how does the growth read?
The growth was 7.29% (active).

How did the growth turn out when `O=C(Nc1ccc(Oc2cccc(Cl)c2)c(Cl)c1)c1cnccn1` was run?
Its growth is 15.7%.

How did the growth turn out when `O=c1[nH]c(Cc2nc3ccccc3s2)nc2cc(Br)ccc12` was run?
The growth was 53.3%.

How did the growth turn out when `C#CCNC(=O)[C@H](CC)[C@H]1CC[C@H](C)[C@H]([C@@H](C)[C@H](O)[C@H](C)C(=O)[C@H](CC)C2O[C@]3(C=CC(=O)[C@]4(CC[C@@](C)([C@H]5CC[C@](O)(CC)[C@H](C)O5)O4)O3)[C@H](C)C[C@@H]2C)O1` (stereo partly specified) was run?
Its growth is 35.5%.

With `O=C(Nc1ccc(Oc2cccc(F)c2)c(Cl)c1)c1cccnc1` as the molecule, how does the growth read?
The growth was 24.7%.

Which growth does the source give for `CS(=O)(=O)Nc1cc(-c2ccc3ncnc(Nc4ccc5c(cnn5Cc5ccc(F)cc5)c4)c3c2)cnc1Cl` here?
The growth was 61.5%.

`COC1=CC(c2ccc[nH]2)=N/C1=C\c1[nH]c(C)c(C)c1CCC(=O)OCc1ccccc1` was tested. Which growth did it give?
The growth was 18.6%.

`CC(C)(C)CC(C)(C)NC(=O)Nc1ncccc1OCc1ccccc1` was tested. Which growth did it give?
The growth was 106%.

With `Nc1nc2ccccc2c2c1S(=O)(=O)c1ccc(Cl)cc1C2=O` as the molecule, how does the growth read?
Its growth is 23.5%.

`CCOC(=O)C/C(=N\Nc1cc(=O)[nH]c2ccc(Br)cc12)C(=O)OCC` was tested. Which growth did it give?
Its growth is 101%.

With `COc1cc(-c2csc(NC(=O)c3ccc(N4CCOCC4)c(C(F)(F)F)c3)n2)cc(OC)c1OC` as the molecule, how does the growth read?
The growth was 46.2%.

`Oc1c(Br)cc(Br)c2ccc(Cn3cc(-c4ccc(C(F)(F)F)cc4)nn3)nc12` was tested. Which growth did it give?
Its growth is 103%.

How did the growth turn out when `C#CCOc1ccc2ncnc(Nc3ccc(NC(=O)C=C)cc3)c2c1` was run?
The growth was 24.1%.

Which growth does the source give for `CCn1cc(C(=O)O)c(=O)c2cc(F)c(N3CCN(CC(=O)Nc4ccc(S(=O)(=O)Nc5nccc(C)n5)cc4)C(C)C3)c(F)c21` (stereo unspecified) here?
The growth was 104%.

How did the growth turn out when `O=C(Nc1cccc(-c2ccc(N3CCOCC3)nn2)c1)Nc1cccc(C(F)(F)F)c1` was run?
The growth was 79.1%.

For `CSc1nc2ncc([N+](=O)[O-])c(=O)n2[nH]1`, which growth is on record?
The growth was 103%.

Which growth does the source give for `COc1cc2ncnc(Nc3ccc(S(=O)(=O)Nc4cc(C)on4)cc3)c2cc1OCCCN1CCN(c2ccc(F)cc2)CC1` here?
Its growth is 102%.

For `O=S(=O)(NCCNc1nccc(-c2c(-c3ccc(F)c(O)c3)nc3occn23)n1)c1ccc(Cl)cc1`, which growth is on record?
Its growth is 76.7%.

`Nc1ncnc2c1N=C(c1ccc(Br)cc1)CC(c1cccc(Nc3ccnc4cc(C(F)(F)F)ccc34)c1)N2` (stereo unspecified) was tested. Which growth did it give?
The growth was 59.1%.

For `Nc1ncc(-c2ccc3ncnc(Nc4cccc(Cl)c4)c3c2)cn1`, which growth is on record?
The growth was 54.8%.

Which growth does the source give for `O=C(Nc1ccccc1)Nc1ncnc2c1ncn2-c1ccc(Cl)cc1` here?
Its growth is 46.3%.
